# Data reported in PubChem BioAssay (NCATS).
# Results filed as inconclusive are left out. A call without a number means that no potency is given here. Calls of active or inactive are those of the source. The call rests on the fitted dose curve.
# Molecular target: Atrial natriuretic peptide receptor 1 (Homo sapiens) (UniProt P16066)
# Assay: Natriuretic polypeptide receptor (hNpr1) antagonism - Pilot screen (AID 1347049);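 further: HEK293 cells with hNpr1 and GloSensor cGMP luciferase stimulated by 0.1 nM hNppA; agonist-evoked cGMP luminescence read 20 min after hNppA addition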
# Details: hNpr1 cells, antagonist mode cGMP read-out; series mostly up to 57.5 µM
# How it was run: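 Receptor antagonism read as cGMP-dependent luminescence in hNpr1/pGS-40F HEK293 cells: pre-read after 30 min compound exposure, post-read 20 min after hNppA agonist at 0.1 nM final, all at room temperature, protected from light; A-71915 titration as control.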
# Chain of Atrial natriuretic peptide receptor 1 (Homo sapiens) (P16066 whole entry, looked up): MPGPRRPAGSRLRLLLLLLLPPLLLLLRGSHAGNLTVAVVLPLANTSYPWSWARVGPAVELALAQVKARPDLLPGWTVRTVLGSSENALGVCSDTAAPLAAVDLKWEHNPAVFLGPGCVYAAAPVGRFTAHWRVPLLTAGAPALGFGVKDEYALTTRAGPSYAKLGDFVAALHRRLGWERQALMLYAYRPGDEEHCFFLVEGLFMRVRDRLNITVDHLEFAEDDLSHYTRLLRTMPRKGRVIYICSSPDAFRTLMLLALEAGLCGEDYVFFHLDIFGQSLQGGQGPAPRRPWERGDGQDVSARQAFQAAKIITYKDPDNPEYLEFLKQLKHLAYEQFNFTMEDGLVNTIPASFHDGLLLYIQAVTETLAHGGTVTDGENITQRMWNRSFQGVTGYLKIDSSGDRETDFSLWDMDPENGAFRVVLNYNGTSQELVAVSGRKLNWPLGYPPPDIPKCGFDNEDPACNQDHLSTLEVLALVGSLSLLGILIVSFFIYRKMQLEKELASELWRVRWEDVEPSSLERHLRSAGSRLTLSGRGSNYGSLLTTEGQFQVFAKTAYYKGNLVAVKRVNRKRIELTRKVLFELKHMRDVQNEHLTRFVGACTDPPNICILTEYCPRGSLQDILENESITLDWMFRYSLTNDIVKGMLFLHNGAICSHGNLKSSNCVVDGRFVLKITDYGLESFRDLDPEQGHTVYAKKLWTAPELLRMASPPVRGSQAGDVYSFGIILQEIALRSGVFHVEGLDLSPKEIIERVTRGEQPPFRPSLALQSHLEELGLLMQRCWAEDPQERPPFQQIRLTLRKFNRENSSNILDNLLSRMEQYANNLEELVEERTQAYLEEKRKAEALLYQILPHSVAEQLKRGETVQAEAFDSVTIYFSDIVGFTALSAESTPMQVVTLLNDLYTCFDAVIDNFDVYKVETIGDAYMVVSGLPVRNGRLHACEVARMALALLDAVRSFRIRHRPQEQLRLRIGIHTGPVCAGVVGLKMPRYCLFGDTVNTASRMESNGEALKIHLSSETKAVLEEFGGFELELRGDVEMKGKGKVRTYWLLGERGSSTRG
row,Structure (SMILES),Potency
1,NCCS(=O)(=O)O,inactive
2,CNCCCC12CCC(c3ccccc31)c1ccccc12,inactive
3,COc1cc2nc(N3CCN(C(=O)C4COc5ccccc5O4)CC3)nc(N)c2cc1OC (configuration not stated),inactive
4,CC(C)NCC(O)c1ccc(O)c(O)c1 (configuration not stated),inactive
5,Cn1c(=O)c2[nH]cnc2n(C)c1=O,inactive
6,COC(=O)Nc1nc2ccc(C(=O)c3cccs3)cc2[nH]1,inactive
7,Cc1cc(C(C)(C)C)cc(C)c1CC1=NCCN1,inactive
8,COc1ccccc1OCC(O)CN1CCN(CC(=O)Nc2c(C)cccc2C)CC1 (configuration not stated),inactive
9,NC12CC3CC(CC(C3)C1)C2,inactive
10,CN1CCN(CCCN2c3ccccc3Sc3ccc(Cl)cc32)CC1,inactive
11,CCC1(C)CC(=O)NC1=O (configuration not stated),inactive
12,Clc1ccccc1C(c1ccccc1)(c1ccccc1)n1ccnc1,inactive
13,CC[N+](CC)(CC)CCOc1cccc(OCC[N+](CC)(CC)CC)c1OCC[N+](CC)(CC)CC,inactive
14,NC(=O)NO,inactive
15,NCCCCCC(=O)O,inactive
16,CCc1cccc2c3c([nH]c12)C(CC)(CC(=O)O)OCC3 (configuration not stated),inactive

row,Structure (SMILES),Potency
1,CN1C(C(=O)Nc2ccccn2)=C(O)c2ccccc2S1(=O)=O,inactive
2,Cc1cnc(C(=O)NCCc2ccc(S(=O)(=O)NC(=O)NC3CCCCC3)cc2)cn1,inactive
3,COc1cc2c(c(OC)c1OC)-c1ccc(OC)c(=O)cc1[C@@H](NC(C)=O)CC2,inactive
4,CN(C)C(=O)C(CCN1CCC(O)(c2ccc(Cl)cc2)CC1)(c1ccccc1)c1ccccc1,inactive
5,COc1nc(C)nc(Cl)c1NC1=NCCN1,inactive
6,Cc1ccc(C(=O)Nc2ccc(S(=O)(=O)O)c3cc(S(=O)(=O)O)cc(S(=O)(=O)O)c23)cc1NC(=O)c1cccc(NC(=O)Nc2cccc(C(=O)Nc3cc(C(=O)Nc4ccc(S(=O)(=O)O)c5cc(S(=O)(=O)O)cc(S(=O)(=O)O)c45)ccc3C)c2)c1,inactive
7,OCCN1CCN(CCCN2c3ccccc3Sc3ccc(C(F)(F)F)cc32)CC1,inactive
8,C[C@](N)(Cc1ccc(O)c(O)c1)C(=O)O,inactive
9,Cc1cn([C@H]2C[C@H](N=[N+]=[N-])[C@@H](CO)O2)c(=O)[nH]c1=O,inactive
10,NC(=O)OCC(COC(N)=O)c1ccccc1,inactive
11,NC(CO)C(=O)NNCc1ccc(O)c(O)c1O (configuration not stated),inactive
12,O=C(c1ccc(F)cc1)C1CCN(CCn2c(=O)[nH]c3ccccc3c2=O)CC1,inactive
13,Cc1cc(C(C)(C)C)c(O)c(C)c1CC1=NCCN1,inactive
14,COc1cc2nc(N(C)CCCNC(=O)C3CCCO3)nc(N)c2cc1OC (configuration not stated),inactive
15,CCCCc1oc2ccccc2c1C(=O)c1cc(I)c(OCCN(CC)CC)c(I)c1,inactive
16,COc1cc2nc(N3CCN(C(=O)c4ccco4)CC3)nc(N)c2cc1OC,inactive

# Molecular target: Atrial natriuretic peptide receptor 2 (Homo sapiens) (UniProt P20594)
# Sequence (P20594 whole entry, looked up): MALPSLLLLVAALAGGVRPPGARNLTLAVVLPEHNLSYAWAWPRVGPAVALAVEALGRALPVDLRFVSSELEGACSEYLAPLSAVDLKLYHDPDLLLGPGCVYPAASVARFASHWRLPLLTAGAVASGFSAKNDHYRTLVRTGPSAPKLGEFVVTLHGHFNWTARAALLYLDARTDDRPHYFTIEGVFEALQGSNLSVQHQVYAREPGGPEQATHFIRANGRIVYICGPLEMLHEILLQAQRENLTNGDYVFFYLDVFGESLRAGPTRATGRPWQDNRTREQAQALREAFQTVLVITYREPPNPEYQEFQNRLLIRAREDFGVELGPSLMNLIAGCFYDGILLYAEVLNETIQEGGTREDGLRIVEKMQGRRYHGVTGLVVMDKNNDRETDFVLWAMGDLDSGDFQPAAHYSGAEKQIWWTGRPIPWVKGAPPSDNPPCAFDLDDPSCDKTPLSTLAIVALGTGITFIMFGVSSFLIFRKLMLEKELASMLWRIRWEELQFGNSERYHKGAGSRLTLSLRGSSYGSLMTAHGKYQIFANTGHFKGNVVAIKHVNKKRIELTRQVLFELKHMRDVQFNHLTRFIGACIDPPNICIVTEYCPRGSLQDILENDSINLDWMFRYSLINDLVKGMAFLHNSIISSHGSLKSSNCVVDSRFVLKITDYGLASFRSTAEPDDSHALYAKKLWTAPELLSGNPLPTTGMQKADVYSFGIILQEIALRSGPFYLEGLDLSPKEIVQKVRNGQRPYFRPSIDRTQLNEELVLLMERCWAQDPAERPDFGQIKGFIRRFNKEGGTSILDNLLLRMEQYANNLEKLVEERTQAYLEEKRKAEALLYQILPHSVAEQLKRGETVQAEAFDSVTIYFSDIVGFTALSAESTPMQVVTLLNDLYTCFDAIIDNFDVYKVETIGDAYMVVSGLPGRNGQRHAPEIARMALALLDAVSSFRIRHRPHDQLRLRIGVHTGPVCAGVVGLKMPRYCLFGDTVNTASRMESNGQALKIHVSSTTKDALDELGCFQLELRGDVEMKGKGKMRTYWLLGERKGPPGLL
# Assay: Natriuretic polypeptide receptor (hNpr2) antagonism - Pilot subtype selectivity assay (AID 1347050); further: potency means the concentration at half of the fitted maximal effect
# Details: NPR2-expressing cells, cGMP antagonist-mode read-out; series mostly up to 38.3 µM
# How it was run: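 Antagonist mode: compounds (LOPAC1280, seven 1:5 dilutions) added 30 min before 1 nM hNppC stimulation of hNpr2-HEK293 cGMP-sensor cells; luminescence read before and 20 min after agonist at ambient temperature.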
row,Structure (SMILES),Potency
1,NCCS(=O)(=O)O,inactive
2,CNCCCC12CCC(c3ccccc31)c1ccccc12,inactive
3,COc1cc2nc(N3CCN(C(=O)C4COc5ccccc5O4)CC3)nc(N)c2cc1OC (configuration not stated),inactive
4,CC(C)NCC(O)c1ccc(O)c(O)c1 (configuration not stated),inactive
5,CN(C)CCC=C1c2ccccc2C=Cc2ccccc21,16.5 µM (active)
6,Cn1c(=O)c2[nH]cnc2n(C)c1=O,inactive
7,Cc1cc(C(C)(C)C)cc(C)c1CC1=NCCN1,inactive
8,COc1ccccc1OCC(O)CN1CCN(CC(=O)Nc2c(C)cccc2C)CC1 (configuration not stated),inactive
9,NC12CC3CC(CC(C3)C1)C2,inactive
10,CN1CCN(CCCN2c3ccccc3Sc3ccc(Cl)cc32)CC1,18.5 µM (active)
11,CCC1(C)CC(=O)NC1=O (configuration not stated),inactive
12,Clc1ccccc1C(c1ccccc1)(c1ccccc1)n1ccnc1,inactive
13,CC[N+](CC)(CC)CCOc1cccc(OCC[N+](CC)(CC)CC)c1OCC[N+](CC)(CC)CC,inactive
14,NC(=O)NO,inactive
15,NCCCCCC(=O)O,inactive
16,CCc1cccc2c3c([nH]c12)C(CC)(CC(=O)O)OCC3 (configuration not stated),inactive
17,CN1C(C(=O)Nc2ccccn2)=C(O)c2ccccc2S1(=O)=O,inactive
18,Cc1cnc(C(=O)NCCc2ccc(S(=O)(=O)NC(=O)NC3CCCCC3)cc2)cn1,inactive
19,COc1nc(C)nc(Cl)c1NC1=NCCN1,inactive
20,Cc1ccc(C(=O)Nc2ccc(S(=O)(=O)O)c3cc(S(=O)(=O)O)cc(S(=O)(=O)O)c23)cc1NC(=O)c1cccc(NC(=O)Nc2cccc(C(=O)Nc3cc(C(=O)Nc4ccc(S(=O)(=O)O)c5cc(S(=O)(=O)O)cc(S(=O)(=O)O)c45)ccc3C)c2)c1,inactive
21,OCCN1CCN(CCCN2c3ccccc3Sc3ccc(C(F)(F)F)cc32)CC1,inactive
22,C[C@](N)(Cc1ccc(O)c(O)c1)C(=O)O,inactive
23,Cc1cn([C@H]2C[C@H](N=[N+]=[N-])[C@@H](CO)O2)c(=O)[nH]c1=O,inactive
24,NC(=O)OCC(COC(N)=O)c1ccccc1,inactive
25,NC(CO)C(=O)NNCc1ccc(O)c(O)c1O (configuration not stated),inactive
26,O=C(c1ccc(F)cc1)C1CCN(CCn2c(=O)[nH]c3ccccc3c2=O)CC1,inactive
27,Cc1cc(C(C)(C)C)c(O)c(C)c1CC1=NCCN1,inactive
28,COc1cc2nc(N(C)CCCNC(=O)C3CCCO3)nc(N)c2cc1OC (configuration not stated),inactive
29,CCCCc1oc2ccccc2c1C(=O)c1cc(I)c(OCCN(CC)CC)c(I)c1,inactive
30,COc1cc2nc(N3CCN(C(=O)c4ccco4)CC3)nc(N)c2cc1OC,inactive
